HP1b binding inh – blocks HP1-beta chromodomain binding to methylated histone tails. P83916. AlphaScreen HP1-beta / biotin-H3K9me3 peptide binding. Potency, µM (highest dose often 114 µM), inactives show at the top dose activity change, negative = inhibition, hits mostly inhibitors. AID 540317. 390,000 tested, 0.56% active; note: nearly all actives have a fitted effect of over 70% in size
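AlphaScreen: HP1-beta (50 nM) preformed 30 min with biotin-H3(1-18)K9me3 peptide (50 nM) in PBS pH 7.4, 0.01% Tween-20. Compound added for 30 min at RT, then streptavidin donor/nickel chelate acceptor beads (10 ug/mL) for 30 min.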
JMJD2A Tudor – blocks the human JMJD2A Tudor domain; O75164; AlphaScreen JMJD2A-Tudor / H3K4me3 peptide binding; Potency, µM (top dose mostly 114 µM), without a hit: top-dose activity change, negative = inhibition, usual class: inhibitors; 390,000 tested, 4.4% active; note: % is set by controls: 0 for no effect and ±100 for the full control effect; nearly all actives have a fitted effect of over 50% in size
Sfp inh – blocks B. subtilis Sfp PPTase activity; Q9F4F7; Biochemical Sfp PPTase activity, qHTS; Potency, µM, without a hit: largest response in the series, negative = inhibition, hits mostly inhibitors; 310,000 tested, 3.5% active; AID 1490;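 note: the enzyme is Sfp with the accession as filed and its product quenches rhodamine fluorescence; 0% = enzyme reaction without inhibitor and -100% = no enzyme wells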
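Sfp 15 nM + cpd, 15 min RT; start w/ rhodamine-CoA 5 uM, BHQ-2-YbbR 12.5 uM (final); 50 mM Hepes pH 7.6, 10 mM MgCl2, 0.01% NP-40, 0.01% BSA; read 525/598 nm at 0 and 30 min.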
BAZ2B block – blocks human BAZ2B | Potency, µM (series often up to 114 µM), inactives show at the top dose activity change, negative = inhibition, most hits filed as inhibitors | AID 504333 | 360,000 tested, 4.4% active | Q9UIF8 | AlphaScreen BAZ2B-H3K14Ac peptide displacement; note: % is set by controls: 0 for no effect and ±100 for the full control effect; nearly all actives have a fitted effect of over 60% in size
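AlphaScreen luminescence quantifies BAZ2B engagement of H3K14Ac peptide; the protein and biotinylated peptide are both at 50 nM final, buffer PBS pH 7.4 with 0.01% Tween-20, all steps at room temperature.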
L3MBTL1 block – L3MBTL1 (human) inhibition; Q9Y468; AlphaScreen L3MBTL1–H3K9me1 peptide binding; Potency, µM (top dose mostly 57.1 µM), for the others: at the highest dose activity, negative = inhibition, actives largely listed as inhibitors; 230,000 tested, 0.66% active; AID 485360; note: % is set by controls: 0 for no effect and ±100 for the full control effect; nearly all actives have a fitted effect of over 60% in size
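L3MBTL1 50 nM + b-AHA-H3(1-15)K9me1 75 nM, 30 min RT; compound added, 30 min RT; streptavidin donor/Ni-chelate acceptor beads 10 ug/mL each final, 30 min RT dark; AlphaScreen read.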
G9a block – blocks human histone lysine methyltransferase G9a; 350,000 tested, 8.8% active; G9a H3K9 monomethylation, AlphaScreen, 2 h; Q96KQ7; Potency, µM (titrated, usually from 102 µM), for the others: at the top dose activity, negative = inhibition, usual class: inhibitors; note: % is set by controls: 0 for no effect and ±100 for the full control effect; nearly all actives have a fitted effect of over 75% in size
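AlphaScreen detection with an anti-monomethyl H3K9 antibody quantified product after a 2 h room-temperature reaction containing 500 nM biotinylated H3K9 peptide, 20 µM SAM and 20 nM enzyme, which had been preincubated 15 min with compound.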
The depositor's hits bear a star; ? = inconclusive; / = not tested or not shown; ! = repeats disagree; [ ] = another dose, or the depositor's remark. An excerpt weighted towards active compounds, which were near 12% of everything screened. Calls come from the whole dose curve; as a rule, active = well fitted curve in the direction sought with a large enough effect; inconclusive = small, poorly fitted or top-dose-only effect, or another doubt; inactive = no such curve, though single readings can be large; an effect the other way counts as inactive or inconclusive. Potency is the fitted concentration of half-maximal effect.

SMILES	HP1b binding inh	JMJD2A Tudor	Sfp inh	BAZ2B block	L3MBTL1 block	G9a block
Cc1ccc(-c2nc3c(c(=O)[nH]c(=O)n3Cc3ccccc3)n2C)s1	/	/	12%	-1%	2%	32%[59 µM]
c1ccc(-c2cn3nc4c(nc3n2)CCCC4)cc1	67%	17%	79µM*	6%	/	50µM*
COc1ccc(OCCCC(=O)Nc2cc(Cl)ccc2-n2cncn2)cc1	4%	-14%	/	7%	0%	45µM*
O=C(c1ccc(-c2ccccc2)cc1)c1ccc([N+](=O)[O-])cc1	/	/	13%	-38%	-21%	56µM*
CCOc1ccc(-c2nc(CN(Cc3ccccc3)C[C@@H]3CCC(=O)N3)c(C)o2)cc1	7%	-25%	79µM*	?	-8%	45µM*
CCOC(=O)c1noc2ncnc(N3CCN(c4ccccc4OC)CC3)c12	-12%	-21%	/	-16%	/	0%[59 µM]
Cc1cc(Cl)c(OCCCNC2CCCC2)c(Br)c1	-37%	22µM*	0%	?	1%	10µM*
C=CCn1c(-c2cc(OC)cc(OC)c2)n[nH]c1=S	26%	32µM*	-7%	13%	8%	?
NC(=O)c1c(NC(=O)C2CCCO2)sc2c1CCCCC2 (configuration not stated)	?	?	-83%	-30%	-14%	3.5µM*
CCOc1ccc(-c2nc(S(=O)(=O)c3ccccc3)c(N3CCOCC3)o2)cc1	31%	-20%	?	-36%	6%	50µM*
Oc1ccc2cc(Br)ccc2c1CN1CCCC1	-19%	-12%	11%	/	-2%	?
CCOC(=O)N1CCN(Cc2ccc3ccccc3c2)CC1	?	25µM*	-24%	?	-5%	/
COc1cc(C#Cc2c(-c3cncn3C)n(C)c3ccc(-c4cc(OC)c(OC)c(OC)c4)cc23)cc(OC)c1	1%	?	/	/	-25%	/
CCOC(=O)Nc1ccc2c(COC(=O)CNS(=O)(=O)c3cccc(Br)c3)cc(=O)oc2c1	-3%	-19%	0%	5%	-5%	-7%[59 µM]
CCOC(=O)CNC(=O)C(=O)c1c(O)[nH]c2ccccc12	6%	50µM*	3%	-4%	-4%	-6%[12.7 µM]
CCCCN(C(=O)CSc1n[nH]c(-c2ccc(C)cc2)n1)c1c(N)n(CCCC)c(=O)[nH]c1=O	29%	-8%	/	7%	8%	-43%[59 µM]
CSc1nc(N)c2ncn([C@H]3O[C@H](COP(=O)(O)OP(=O)(O)OP(=O)(O)O)[C@@H](O)[C@@H]3O)c2n1	/	/	-7%	/	/	/
Cc1ccc(-c2cc(-c3ccc(Cl)cc3)c(C#N)c(N)n2)o1	-6%	79µM*	8.9µM*	56µM*	-19%	5.6µM*
COC(=O)CSc1cnc2ccccc2n1	33%	10%	12%	?	/	17%[59 µM]
O=C(c1ccc(F)cc1)n1nc(-c2ccccc2)nc1NCc1ccco1	54%	21%	/	5%	/	23%[59 µM]
NC(=S)N=Nc1c(O)cc(O)c2[nH]c(=O)ccc12	18µM*	50µM*	/	/	/	/
CCSc1ncc(/C=N/Nc2ccc(Cl)cc2)n1C	40µM*	56µM*	28µM*	35µM*	-14%	?
CCCCNC(=O)CSc1nc2ccccc2nc1Cc1ccc(Cl)cc1	25%[57 µM]	-20%	/	1%	/	-2%[59 µM]
N#Cc1ccccc1S(=O)(=O)N1CCCC(c2nc3c(nnn3Cc3cccc(Cl)c3)c(=O)[nH]2)C1 (configuration not stated)	13%	-27%	/	-1%	/	2%[59 µM]
Cc1ccnc2nc(C(=O)Nc3nc4ccccc4s3)nn12	15%	16µM*	-7%	0%	-1%	5%[59 µM]
SMILES	HP1b binding inh	JMJD2A Tudor	Sfp inh	BAZ2B block	L3MBTL1 block	G9a block
O=C(CSc1nnc(SCc2ccccc2Cl)s1)N/N=C/c1c[nH]c2ccccc12	28%	-32%	15%	13%	-13%	15%
COc1ccccc1-c1noc(CCC(=O)Nc2cccc(C)c2)n1	34%	-9%	?	-5%	4%	35µM*
CCN(C(=O)COC(=O)c1ccccc1Oc1ccccc1)c1c(N)n(Cc2ccccc2)c(=O)[nH]c1=O	17%	4%	/	/	/	/
O=C(CN1C(=O)c2ccccc2Sc2ccc(C(=O)N3CCOCC3)cc21)Nc1ccc(Cl)cc1F	33%	1%	/	11%	/	4%[59 µM]
Cc1ccc(NC(=S)N2CCC(NC(=O)c3ccc(C)cc3)CC2)cc1	-5%	-18%	9%	-1%	/	79µM*
COc1cccc(OCc2nc(-c3cccc([N+](=O)[O-])c3)no2)c1	5%	-22%	-14%	-19%	/	10%[59 µM]
N#Cc1cccc(-c2cc(NCc3ccccc3)ncn2)c1	/	/	24%	/	/	-5%[0.501 µM]
CC(=O)c1ccc(NC(=O)CCOc2cc(C)ccc2C)cc1	33%	-4%	6%	5%	/	-3%
O=C(Oc1ccc(Cl)c2cccnc12)c1cccnc1	45%	-26%	28%	56µM*	?	1%
COc1ccc(N2CCN(CCCNC(=O)Cn3c(=O)c4cccn4c4ccccc43)CC2)cc1	?	-35%	12%	?	/	40µM*
CCCCc1nc2ccccc2[nH]1	7%	-9%	12%	5%	0%	8%
CCOC(=O)Cc1csc(CC(N)=O)n1	21%	-12%	?	-24%	10%	50µM*
CCSc1nnc2c(n1)OC(c1ccc(C)s1)Nc1ccccc1-2 (configuration not stated)	9%	-12%	/	-17%	/	5%[59 µM]
Cc1nc2ccccc2c2oc(C(=O)N3CCN(C(=O)c4ccco4)CC3)cc12	37%	-10%	71µM*	2%	-5%	-32%[59 µM]
COc1ccc(-c2noc(CSc3nc(-c4ccccc4)cc(=O)[nH]3)n2)cc1OC	26%	?	35µM*	-7%	-5%	-18%[12.7 µM]
COc1cc(/C=N/NC(=O)C(Cc2c[nH]c3ccccc23)NC(=O)OCc2ccccc2)cc([N+](=O)[O-])c1O (configuration not stated)	?	40µM*	-12%	45µM*	-19%	8.9µM*
COc1ccc(C(=O)NNC2=NCCCCC2)cc1	0%	-21%	-12%	-36%	7%	32µM*
CCCC[C@H]1CCCO[C@@](C(=O)NCc2ccccn2)(C(F)(F)F)C1	25%	1%	4%	/	/	/
